# Test results published in a collection of fitness landscapes (doi:10.1126/science.1257360).
# Whole data set: some 140,000 sequences, median “enrichment ratio after two sorts for PhoP signalling” near 0, cut for the highest 2% near 11. The list comes from a sample in which the highest values are over-represented; it also holds similar and randomly drawn sequences.
# B1: PhoQ; a variant is named by its letters at X, in order, P23837 (parent)
# chain: MKKLLRLFFPLSLRVRFLLATAAVVLVLSLAYGMVALIGYSVSFDKTTFRLLRGESNLFYTLAKWENNKLHVELPENIDKQSPTMTLIYDENGQLLWAQRDVPWLMKMIQPDWLKSNGFHEIEADVNDTSLLLSGDHSIQQQLQEVREDDDDAEMTHSVAVNVYPATSRMPKLTIVVVDTIPVELKSSYMVWSWFIYVLSANLLLVIPLLWVAAWWSLRPIEALAKEVRELEEHNRELLNPATTRELTSLVRNLNRLLKSERERYDKYRTTLTDLTHSLKTPLXXLQXXLRSLRSEKMSVSDAEPVMLEQISRISQQIGYYLHRASMRGGTLLSRELHPVAPLLDNLTSALNKVYQRKGVNISLDISPEISFVGEQNDFVEVMGNVLDNACKYCLEFVEISARQTDEHLYIVVEDDGPGIPLSKREVIFDRGQRVDTLRPGQGVGLAVAREITEQYEGKIVAGESMLGGARMEVIFGRQHSAPKDE
# Variants of: B1
# Experiment: enrichment ratio after two sorts for PhoP signalling (ratio (wild type AVST 3.29)); higher = more functional
# Conditions: with PhoP (E. coli)
row,Variant,enrichment ratio
1,YFHS,≤ 0.25
2,HESK,≤ 0.25
3,QHGM,≤ 0.25
4,QHRM,≤ 0.25
5,NHDI,≤ 0.25
6,QHDM,19.5
7,QHDI,19.6
8,QHDG,110
9,PHDG,≤ 0.25
10,THDG,≤ 0.25
11,THDI,≤ 0.25
12,QHDK,≤ 0.25
13,QHDA,10.1
14,QHDS,29.2
15,LMVM,≤ 0.25
16,EFMR,≤ 0.25
17,LCAK,≤ 0.25
18,IKYG,≤ 0.25
19,AISC,9.79
20,SAFV,≤ 0.25
21,AGNI,≤ 0.25
22,PWYG,≤ 0.25
23,YQNA,14.6
24,YQNY,≤ 0.25

row,Variant,enrichment ratio
1,WQLM,15.8
2,WELM,17.4
3,WILM,≤ 0.25
4,YQLM,17.7
5,YQLA,≤ 0.25
6,WFLM,≤ 0.25
7,WEGM,≤ 0.25
8,WELF,≤ 0.25
9,YQWM,≤ 0.25
10,YQNS,≤ 0.25
11,QISH,7.86
12,FCVP,≤ 0.25
13,NSRA,0.539
14,NGWY,≤ 0.25
15,VQWA,≤ 0.25
16,SQLM,21.3
17,NQLM,6.38
18,DPLM,≤ 0.25
19,TQLM,22.7
20,KYLM,≤ 0.25
21,EQLM,≤ 0.25
22,MPQH,≤ 0.25
23,KFKS,≤ 0.25
24,TDIN,≤ 0.25

row,Variant,enrichment ratio
1,LAGL,≤ 0.25
2,SWST,≤ 0.25
3,DQAN,≤ 0.25
4,NMCY,≤ 0.25
5,AHCY,12.7
6,AMCY,25.2
7,THCY,1.87
8,VLCY,≤ 0.25
9,NHCY,≤ 0.25
10,SYHH,0.299
11,IIEM,≤ 0.25
12,KTPQ,≤ 0.25
13,MTSW,≤ 0.25
14,AFCE,≤ 0.25
15,AFCG,11.4
16,AFVG,4.66
17,AFCI,≤ 0.25
18,AFMG,19.5
19,AFAG,≤ 0.25
20,SDVD,≤ 0.25
21,FQFY,≤ 0.25
22,YCFT,≤ 0.25
23,QDDD,≤ 0.25
24,NLAY,≤ 0.25

row,Variant,enrichment ratio
1,GAMS,≤ 0.25
2,TPSS,≤ 0.25
3,MNLC,11.7
4,GNLC,4.14
5,MCLC,1.65
6,KCLC,≤ 0.25
7,MNLA,≤ 0.25
8,TNLC,13.5
9,RMKH,≤ 0.25
10,FPFY,≤ 0.25
11,FYFF,≤ 0.25
12,FHQK,≤ 0.25
13,ADIH,≤ 0.25
14,ANIH,≤ 0.25
15,ATIH,25.3
16,AGIH,16.3
17,YTIH,≤ 0.25
18,TGIH,≤ 0.25
19,HART,≤ 0.25
20,AQHF,≤ 0.25
21,ADSF,≤ 0.25
22,WISF,≤ 0.25
23,AKSF,2.49
24,AISF,13.4

row,Variant,enrichment ratio
1,AQSF,11.9
2,PMKN,≤ 0.25
3,SCIV,1.12
4,RQQH,≤ 0.25
5,RQKH,≤ 0.25
6,GGCA,6.15
7,AGWM,≤ 0.25
8,GGCE,≤ 0.25
9,RGCE,≤ 0.25
10,AGCK,16.1
11,AGGM,≤ 0.25
12,TGCA,19.8
13,RGCA,≤ 0.25
14,TGCE,24.6
15,RQKI,19.2
16,GKAG,≤ 0.25
17,TPNE,≤ 0.25
18,EIDL,≤ 0.25
19,VTQY,≤ 0.25
20,KAGG,≤ 0.25
21,SNFF,≤ 0.25
22,GGCK,≤ 0.25
23,AGCA,15
24,AGVA,1.62

row,Variant,enrichment ratio
1,AGDI,≤ 0.25
2,AGCV,23.6
3,AGDH,≤ 0.25
4,AGVY,18.3
5,TGCV,7.81
6,RGCK,≤ 0.25
7,AGWI,≤ 0.25
8,TGVY,2.88
9,TGCK,37.2
10,IEAT,≤ 0.25
11,WPAK,≤ 0.25
12,GFQM,≤ 0.25
13,YNLK,≤ 0.25
14,DYIY,≤ 0.25
15,KRVH,≤ 0.25
16,PCSH,≤ 0.25
17,ESFE,≤ 0.25
18,QFHQ,≤ 0.25
19,GIIK,≤ 0.25
20,IAHY,≤ 0.25
21,VMDH,≤ 0.25
22,YWCL,≤ 0.25
23,AGCS,10.8
24,AKQM,≤ 0.25

row,Variant,enrichment ratio
1,AGWL,≤ 0.25
2,AHQM,≤ 0.25
3,TGCM,16.3
4,AGCL,15.2
5,AGCI,14
6,AGQM,15.8
7,RGCM,≤ 0.25
8,AGCE,6.71
9,QGCM,1.34
10,YRSY,≤ 0.25
11,NQKY,≤ 0.25
12,VYPF,1.11
13,GMYR,≤ 0.25
14,RCYS,≤ 0.25
15,YPFH,≤ 0.25
16,AGQP,≤ 0.25
17,AGCM,13.6
18,AGCQ,23
19,YWCQ,≤ 0.25
20,AWCM,≤ 0.25
21,ANCM,6.06
22,GNWY,≤ 0.25
23,SFTF,≤ 0.25
24,HKIE,≤ 0.25

row,Variant,enrichment ratio
1,QMVR,≤ 0.25
2,VRVL,≤ 0.25
3,KRVL,≤ 0.25
4,KSVL,≤ 0.25
5,FSVL,11.7
6,SLVL,1.22
7,FCVL,0.336
8,TRVL,11.6
9,SSVL,13.8
10,SSVA,10.9
11,SHQM,0.951
12,ITPF,≤ 0.25
13,PVFC,≤ 0.25
14,QDST,≤ 0.25
15,QTQP,≤ 0.25
16,ISEK,≤ 0.25
17,KQRD,≤ 0.25
18,AYKP,≤ 0.25
19,LQCG,≤ 0.25
20,SNCG,13.5
21,EQCG,≤ 0.25
22,SPCG,1.67
23,IQCG,≤ 0.25
24,SQCG,24.3

row,Variant,enrichment ratio
1,ERSH,≤ 0.25
2,EHYT,≤ 0.25
3,MEGY,11.2
4,NHGY,≤ 0.25
5,MTGY,14.4
6,STGY,8.87
7,ADGY,≤ 0.25
8,TGGY,7.07
9,THGY,13.8
10,MTGR,≤ 0.25
11,MFGY,≤ 0.25
12,MMGY,≤ 0.25
13,TDGY,11.5
14,LTGY,≤ 0.25
15,GYHY,≤ 0.25
16,MGHH,≤ 0.25
17,LMID,≤ 0.25
18,KSGY,≤ 0.25
19,TSGY,14.8
20,FSGY,≤ 0.25
21,YTGY,≤ 0.25
22,TTGY,20.5
23,GTGY,≤ 0.25
24,EHTS,≤ 0.25

row,Variant,enrichment ratio
1,KLNV,≤ 0.25
2,PLEP,≤ 0.25
3,KFAF,≤ 0.25
4,KLER,0.976
5,LRTC,≤ 0.25
6,GPSH,≤ 0.25
7,REFT,≤ 0.25
8,WYPR,≤ 0.25
9,FIPD,≤ 0.25
10,HYLL,≤ 0.25
11,MKLL,11.4
12,AALL,14.9
13,AILL,4.86
14,LFLL,≤ 0.25
15,AYLL,≤ 0.25
16,IALL,8.58
17,HFLL,≤ 0.25
18,AKLL,14.3
19,HALL,12.4
20,MYLL,≤ 0.25
21,ERET,≤ 0.25
22,DVMR,≤ 0.25
23,IMCE,≤ 0.25
24,DQPA,≤ 0.25

row,Variant,enrichment ratio
1,YWCG,≤ 0.25
2,VLVV,≤ 0.25
3,DQYW,≤ 0.25
4,CFLG,≤ 0.25
5,KMML,≤ 0.25
6,KKLL,≤ 0.25
7,AMLL,14.2
8,TKLL,16.2
9,HKLL,1.86
10,NMLL,≤ 0.25
11,KMLL,≤ 0.25
12,VNCN,≤ 0.25
13,GPQD,≤ 0.25
14,AVPS,≤ 0.25
15,AVHP,≤ 0.25
16,AVSK,16.9
17,AVSQ,14.8
18,AVTC,6.81
19,AVWI,≤ 0.25
20,AVSC,12.2
21,AVMW,≤ 0.25
22,AVPC,≤ 0.25
23,AVFQ,≤ 0.25
24,AVMI,15.6

row,Variant,enrichment ratio
1,AVMV,2.94
2,MDVN,≤ 0.25
3,FYFS,≤ 0.25
4,KVID,≤ 0.25
5,GEKS,≤ 0.25
6,MTIG,≤ 0.25
7,NDGW,≤ 0.25
8,SKVW,≤ 0.25
9,AVPI,2.35
10,AKAW,≤ 0.25
11,NVAW,≤ 0.25
12,AVNL,≤ 0.25
13,AVMN,18.8
14,AVTW,43.5
15,AVFW,≤ 0.25
16,AVRW,≤ 0.25
17,AVPA,≤ 0.25
18,AVAW,22.5
19,AVWN,≤ 0.25
20,AVTK,17.9
21,LTGM,≤ 0.25
22,MQNP,≤ 0.25
23,KLMC,≤ 0.25
24,LHAE,≤ 0.25

row,Variant,enrichment ratio
1,DSVM,≤ 0.25
2,KHEF,≤ 0.25
3,FSFL,1.26
4,WYFI,≤ 0.25
5,EMFN,≤ 0.25
6,SEHM,23.7
7,TGHM,4.7
8,KYHM,≤ 0.25
9,YYHM,≤ 0.25
10,TEHM,58.9
11,QEHM,10.7
12,EAYE,≤ 0.25
13,GGYY,≤ 0.25
14,AKAM,13.1
15,ADAM,3.24
16,AIAM,6.08
17,ALWM,≤ 0.25
18,TLAM,3.04
19,ANIM,4.25
20,AAAM,10.1
21,ALAM,12.2
22,ANAM,32.2
